High-throughput results (PubChem BioAssay)
An excerpt weighted towards active compounds, which were near 11% of everything screened.
G9a block = qHTS Assay for Inhibitors of Histone Lysine Methyltransferase G9a; hit rate 8.8% among 350,000; G9a H3K9 monomethylation, AlphaScreen, 2 h; Potency, µM (series often up to 102 µM), most hits filed as inhibitors; Histone-lysine N-methyltransferase EHMT2 (Homo sapiens), Q96KQ7; note: nearly all actives have a fitted effect of over 75% in size
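Enzyme 20 nM + cpd, 15 min RT; add b-H3K9 pep 500 nM / SAM 20 uM; 2 h RT; anti-H3K9me1 Ab 0.5 ug/mL + SA donor / anti-rabbit acceptor beads 20 ug/mL each, 10 min; AlphaScreen read.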
HP1b binding inh = HTS for Inhibitors of HP1-beta Chromodomain Interactions with Methylated Histone Tails | hit rate 0.56% among 390,000 | AlphaScreen HP1-beta / biotin-H3K9me3 peptide binding | Chromobox protein homolog 1 (Homo sapiens), P83916 | Potency, µM (top dose mostly 114 µM), usual class: inhibitors | AID 540317, 2011; note: nearly all actives have a fitted effect of over 70% in size
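HP1-beta protein (50 nM final) preincubated 30 min at room temperature with biotinylated H3(1-18)K9me3 peptide (50 nM) in PBS pH 7.4, 0.01% Tween-20, then compound added for 30 min. AlphaScreen streptavidin donor/nickel chelate acceptor beads (10 ug/mL final), 30 min dark, luminescence read.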
L3MBTL1 inh = qHTS Assay for the Inhibitors of L3MBTL1 | Lethal(3)malignant brain tumor-like protein 1 (Homo sapiens), Q9Y468 | AlphaScreen L3MBTL1–H3K9me1 peptide binding | Potency, µM (titrated, usually from 57.1 µM), actives largely listed as inhibitors | hit rate 0.66% among 230,000 | AID 485360, 2010; note: nearly all actives have a fitted effect of over 60% in size
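AlphaScreen assay: L3MBTL1 (50 nM final) was preincubated 30 min at room temperature with biotinylated H3(1-15)K9me1 peptide (75 nM final), then 30 min with library compounds; streptavidin donor and nickel chelate acceptor beads (10 ug/mL final) added, 30 min dark.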
JMJD2A Tudor inh = qHTS Assay for Inhibitors of JMJD2A-Tudor Domain | hit rate 4.4% among 390,000 | AlphaScreen JMJD2A-Tudor / H3K4me3 peptide binding | Lysine-specific demethylase 4A (Homo sapiens), O75164 | Potency, µM (series often up to 114 µM), usual class: inhibitors; note: nearly all actives have a fitted effect of over 50% in size
PI5P4Ka inh = qHTS for Inhibitors of phosphatidylinositol 5-phosphate 4-kinase (PI5P4K) | max response, % | hit rate 1.2% among 330,000 | PI5P4Kalpha enzyme, ADP-Glo luminescence, 60 min; active compounds read low; active = max response of -50% or lower; inconclusive = between -30% and -50%; inactive = -30% or higher; note: value at the top dose of about 77 µM
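qHTS, 1536-well: enzyme/substrate mix, compound by pin tool, 5 microM ATP final; RT 60 min; ADP-Glo reagents 1 (45 min) then 2 (30 min); luminescence.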
BAZ2B block = qHTS Assay for Inhibitors of BAZ2B; Bromodomain adjacent to zinc finger domain protein 2B (Homo sapiens), Q9UIF8; AlphaScreen BAZ2B-H3K14Ac peptide displacement; Potency, µM (series often up to 114 µM), actives largely listed as inhibitors; hit rate 4.4% among 360,000; note: nearly all actives have a fitted effect of over 60% in size
Target sequence (Q9UIF8 whole entry, looked up, the tested form may be a part): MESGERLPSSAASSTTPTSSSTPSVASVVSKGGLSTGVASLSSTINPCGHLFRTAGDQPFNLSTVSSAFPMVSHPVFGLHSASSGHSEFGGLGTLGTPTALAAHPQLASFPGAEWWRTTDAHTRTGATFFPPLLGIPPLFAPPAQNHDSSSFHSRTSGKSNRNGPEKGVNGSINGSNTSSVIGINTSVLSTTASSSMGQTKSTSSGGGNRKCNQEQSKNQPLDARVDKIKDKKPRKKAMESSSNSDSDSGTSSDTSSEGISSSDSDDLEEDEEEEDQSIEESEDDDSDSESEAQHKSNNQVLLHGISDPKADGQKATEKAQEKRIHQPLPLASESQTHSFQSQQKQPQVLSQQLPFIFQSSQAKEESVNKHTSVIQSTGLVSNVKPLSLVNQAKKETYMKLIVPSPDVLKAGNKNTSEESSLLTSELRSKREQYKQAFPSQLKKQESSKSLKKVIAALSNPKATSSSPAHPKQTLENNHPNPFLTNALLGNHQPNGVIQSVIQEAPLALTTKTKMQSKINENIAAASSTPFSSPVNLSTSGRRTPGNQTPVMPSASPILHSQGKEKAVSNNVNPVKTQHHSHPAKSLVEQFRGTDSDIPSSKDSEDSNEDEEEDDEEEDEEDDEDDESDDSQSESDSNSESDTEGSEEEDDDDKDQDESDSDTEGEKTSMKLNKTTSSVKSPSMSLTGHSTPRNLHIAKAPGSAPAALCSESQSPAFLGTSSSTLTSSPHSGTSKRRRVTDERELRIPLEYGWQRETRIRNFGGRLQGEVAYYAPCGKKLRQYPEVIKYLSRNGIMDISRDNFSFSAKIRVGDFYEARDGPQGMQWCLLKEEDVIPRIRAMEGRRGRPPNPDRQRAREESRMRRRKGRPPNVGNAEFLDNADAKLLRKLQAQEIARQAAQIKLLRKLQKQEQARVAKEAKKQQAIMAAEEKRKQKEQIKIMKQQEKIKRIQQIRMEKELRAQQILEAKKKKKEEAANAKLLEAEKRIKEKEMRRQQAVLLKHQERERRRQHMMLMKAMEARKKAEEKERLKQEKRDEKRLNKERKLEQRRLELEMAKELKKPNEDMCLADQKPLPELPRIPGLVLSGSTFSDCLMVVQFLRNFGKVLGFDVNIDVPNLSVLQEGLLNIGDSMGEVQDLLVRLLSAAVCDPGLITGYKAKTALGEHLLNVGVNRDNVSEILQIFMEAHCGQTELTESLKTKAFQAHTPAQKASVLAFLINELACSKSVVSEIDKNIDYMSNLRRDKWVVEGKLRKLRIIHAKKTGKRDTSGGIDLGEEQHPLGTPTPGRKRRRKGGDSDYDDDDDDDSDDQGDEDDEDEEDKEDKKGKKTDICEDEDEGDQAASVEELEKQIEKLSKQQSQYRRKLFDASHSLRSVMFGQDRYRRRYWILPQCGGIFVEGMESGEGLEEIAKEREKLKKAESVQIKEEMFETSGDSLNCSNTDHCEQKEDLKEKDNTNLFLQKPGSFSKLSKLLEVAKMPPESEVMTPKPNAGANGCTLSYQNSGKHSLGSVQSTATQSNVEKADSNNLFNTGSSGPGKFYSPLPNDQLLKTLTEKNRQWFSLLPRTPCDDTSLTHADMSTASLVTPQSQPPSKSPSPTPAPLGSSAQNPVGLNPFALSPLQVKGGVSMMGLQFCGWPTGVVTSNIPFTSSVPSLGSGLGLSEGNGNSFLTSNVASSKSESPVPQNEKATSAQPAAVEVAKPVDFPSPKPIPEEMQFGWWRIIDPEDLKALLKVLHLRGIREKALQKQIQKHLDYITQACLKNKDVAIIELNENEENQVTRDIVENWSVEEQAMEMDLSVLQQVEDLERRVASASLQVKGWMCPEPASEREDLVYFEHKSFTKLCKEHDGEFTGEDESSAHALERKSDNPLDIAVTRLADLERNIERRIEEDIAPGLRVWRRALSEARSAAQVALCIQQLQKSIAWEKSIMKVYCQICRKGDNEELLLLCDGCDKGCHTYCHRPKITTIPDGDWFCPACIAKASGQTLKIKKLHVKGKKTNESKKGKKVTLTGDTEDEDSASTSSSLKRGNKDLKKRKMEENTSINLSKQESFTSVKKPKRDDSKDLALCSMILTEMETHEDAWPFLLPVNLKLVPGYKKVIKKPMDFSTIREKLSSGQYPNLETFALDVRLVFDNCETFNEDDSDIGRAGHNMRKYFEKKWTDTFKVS
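Multi-concentration screen (max 110 uM) measuring displacement of acetylated histone H3 peptide from BAZ2B by AlphaScreen, using 50 nM protein, 50 nM peptide and 10 ug/mL streptavidin donor plus Ni-chelate acceptor beads.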
Numbers stand for hits; [ ] = remark or other dose. Unless noted, calls come from the whole dose curve; as a rule, active = well fitted inhibition curve with a large enough effect; inconclusive = small, poorly fitted or top-dose-only effect; inactive = no such curve, though single readings can be large or run the other way.

Results for COc1ccc2c(c1)Cc1sc(NC(=O)c3cccnc3)nc1-2 ?
G9a block: 45µM; HP1b binding inh: inactive; L3MBTL1 inh: inconclusive; JMJD2A Tudor inh: inactive[11.4 µM]; PI5P4Ka inh: inactive; BAZ2B block: inactive

How did COc1ccc(Nc2nnc(SCC(=O)Nc3ccc4[nH]c(=O)[nH]c4c3)s2)cc1 do in these assays?
G9a block: 16µM; HP1b binding inh: inactive; L3MBTL1 inh: inactive; JMJD2A Tudor inh: inactive; PI5P4Ka inh: inactive; BAZ2B block: inactive

Results for O=C1S/C(=C\c2ccc(N3CCOCC3)o2)C(=O)N1c1ccccc1 ?
G9a block: 5.01µM; HP1b binding inh: inactive; JMJD2A Tudor inh: inactive[11.4 µM]; PI5P4Ka inh: inconclusive; BAZ2B block: inconclusive

Results for CCS(=O)(=O)c1ccc(N)cc1 ?
G9a block: 3.98µM; HP1b binding inh: inactive; JMJD2A Tudor inh: inactive; PI5P4Ka inh: inactive; BAZ2B block: inactive

Results for Cc1ccc(S(=O)(=O)NCC(c2ccc(N(C)C)cc2)N2CCOCC2)cc1 (stereo unspecified) ?
G9a block: inconclusive; HP1b binding inh: inactive; JMJD2A Tudor inh: inconclusive; BAZ2B block: inactive

Results for Cn1c2cc([N+](=O)[O-])sc2c2cnn(Cc3ccccc3F)c(=O)c21 ?
G9a block: inactive[12.7 µM]; L3MBTL1 inh: inactive; BAZ2B block: inactive

Results for COc1ccc(C2NC3=C(CCCC3)C(C#N)(C#N)C2(C#N)C#N)cc1 (stereo unspecified) ?
G9a block: 8.9µM; L3MBTL1 inh: inactive; BAZ2B block: inactive

How did COc1ccc2[nH]c(C)c(CCN(Cc3cccs3)C(=S)Nc3ccccc3)c2c1 do in these assays?
G9a block: inconclusive; HP1b binding inh: inconclusive; L3MBTL1 inh: inactive; JMJD2A Tudor inh: inconclusive; PI5P4Ka inh: inactive; BAZ2B block: inconclusive

What do the screens show for `CCOc1ccc(OCC)c(Nc2nc3ccc(Cl)cc3n3cnnc23)c1`?
G9a block: inactive; HP1b binding inh: inactive; JMJD2A Tudor inh: inactive; BAZ2B block: inactive

Results for CCc1ccc(C2=NN(CCC(=O)NCCc3ccccc3)C(=O)CC2)cc1 ?
G9a block: inactive; HP1b binding inh: inactive; JMJD2A Tudor inh: inactive; BAZ2B block: inactive

How did Cc1ccccc1N(CC(=O)N1CCN(c2ccccc2)CC1)S(C)(=O)=O do in these assays?
G9a block: 50µM; HP1b binding inh: inactive; JMJD2A Tudor inh: inactive; PI5P4Ka inh: inactive; BAZ2B block: inactive

Results for CCOc1ccc(-n2c(=S)sc3c(=O)[nH]c(SCC(=O)NCc4ccco4)nc32)cc1 ?
G9a block: 40µM; HP1b binding inh: inactive; L3MBTL1 inh: inconclusive; JMJD2A Tudor inh: inconclusive; BAZ2B block: inconclusive

What do the screens show for `COc1cccc(CNc2nc3c(-c4cccc(C)c4)nnn3c3ccccc23)c1`?
G9a block: inactive; HP1b binding inh: inactive; JMJD2A Tudor inh: inactive; BAZ2B block: inactive

What do the screens show for `Cc1cccc(C(=O)OCc2cc(=O)n3nc(C4CC4)sc3n2)c1`?
G9a block: inactive; HP1b binding inh: inactive; JMJD2A Tudor inh: inactive; BAZ2B block: inactive

What do the screens show for `Cc1ccc(CN2CCNC(=O)C2CC(=O)N(C)C2CCOCC2)cc1` (stereo unspecified)?
G9a block: 50µM; HP1b binding inh: inactive; JMJD2A Tudor inh: inactive; PI5P4Ka inh: inactive; BAZ2B block: inactive

How did CC(=O)OCCc1c(C)nc2nc[nH]n2c1=O do in these assays?
G9a block: 50µM; HP1b binding inh: inactive; JMJD2A Tudor inh: inactive; PI5P4Ka inh: inactive; BAZ2B block: inactive

Results for CCc1n[nH]c(=S)n1/N=C/c1cc(Br)c(OC)cc1OC ?
G9a block: 2.5µM; HP1b binding inh: inactive; L3MBTL1 inh: inactive; JMJD2A Tudor inh: inconclusive; PI5P4Ka inh: inactive; BAZ2B block: inactive

How did c1ccc(CN(Cc2ccccc2)Cc2nnc(-c3cc4ccccc4[nH]3)o2)cc1 do in these assays?
JMJD2A Tudor inh: inactive

Results for Cc1cc2cc(C(c3nnnn3Cc3ccco3)N3CCCCC3)c(=O)[nH]c2cc1C (stereo unspecified) ?
G9a block: 50µM; HP1b binding inh: inactive; JMJD2A Tudor inh: inactive; BAZ2B block: inactive

Results for O=S(=O)(c1ccccc1)c1nc(-c2ccco2)oc1Nc1ccccc1 ?
G9a block: 7.9µM; HP1b binding inh: inactive; L3MBTL1 inh: inactive; JMJD2A Tudor inh: inactive; PI5P4Ka inh: inactive; BAZ2B block: inconclusive

What do the screens show for `O=S(=O)(NCc1ccccc1)c1cccc2nsnc12`?
G9a block: inactive; HP1b binding inh: inactive; JMJD2A Tudor inh: inactive; PI5P4Ka inh: inactive; BAZ2B block: inactive

How did CC(=O)NC(NC(=S)Nc1ccc(C)cc1C)C(Cl)(Cl)Cl (stereo unspecified) do in these assays?
G9a block: 45µM; HP1b binding inh: inactive; JMJD2A Tudor inh: inactive; PI5P4Ka inh: inactive; BAZ2B block: inactive

How did COc1ccccc1CNc1ccc(-c2nc(-c3ccncc3)no2)cc1[N+](=O)[O-] do in these assays?
G9a block: inactive; HP1b binding inh: inactive; JMJD2A Tudor inh: inactive; BAZ2B block: inactive

Results for CCOc1cc(/C=N/n2c(COc3ccccc3)n[nH]c2=S)ccc1O ?
G9a block: 4.47µM; HP1b binding inh: inactive; JMJD2A Tudor inh: inconclusive; PI5P4Ka inh: inactive; BAZ2B block: inactive

What do the screens show for `CCCn1cc(S(=O)(=O)c2cccc(Cl)c2)c(=O)c2cc(F)c(N3CCN(CC)CC3)cc21`?
G9a block: inactive; HP1b binding inh: inactive; JMJD2A Tudor inh: inactive; BAZ2B block: inactive

Results for CC(=O)OCC1=C(C(=O)O)N2C(=O)C(NC(=O)CCn3nc(C(F)(F)F)c(Br)c3C3CC3)C2SC1 (stereo unspecified) ?
G9a block: 40µM; HP1b binding inh: inactive; JMJD2A Tudor inh: inactive; PI5P4Ka inh: inactive; BAZ2B block: inactive

How did Cc1oc2ncn(CC(C)C)c(=O)c2c1C(=O)Nc1cc(F)ccc1F do in these assays?
G9a block: inactive; HP1b binding inh: inactive; JMJD2A Tudor inh: inactive; BAZ2B block: inactive

Results for COC(=O)c1ccc(C2/C(=C(/O)c3ccc(OC)cc3)C(=O)C(=O)N2c2cc(C)on2)cc1 (stereo unspecified) ?
G9a block: inactive[12.7 µM]; HP1b binding inh: inactive; L3MBTL1 inh: inactive; JMJD2A Tudor inh: inactive; PI5P4Ka inh: inactive; BAZ2B block: inactive

Results for CCN(CC#CCC1(O)c2ccccc2-c2ccccc21)CCO ?
G9a block: inactive[0.0925 µM]; HP1b binding inh: inactive; L3MBTL1 inh: inactive; JMJD2A Tudor inh: 89.1µM; BAZ2B block: inconclusive

What do the screens show for `c1ccn(CCc2ccncc2)c1`?
HP1b binding inh: inconclusive; JMJD2A Tudor inh: inactive; PI5P4Ka inh: inactive
